Screening results: PubChem BioAssay, National Center for Advancing Translational Sciences (NCATS)
Tau fibril ThT: tau fibrillization inhibition (ThT binding); Potency, µM (series often up to 57.4 µM), most hits filed as inhibitors; 2.1% of 270,000 active; P10636; recombinant tau K18 P301L, heparin-induced fibrillization, ThT fluorescence; further: nearly all actives have a fitted effect of over 55% in size
Target sequence (P10636 561-689 P618L limits assumed): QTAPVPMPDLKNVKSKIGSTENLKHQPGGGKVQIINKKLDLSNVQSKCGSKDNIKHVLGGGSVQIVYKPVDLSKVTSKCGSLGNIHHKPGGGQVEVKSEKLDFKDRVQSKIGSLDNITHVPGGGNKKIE
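Heparin-induced (20 uM) aggregation of recombinant human K18 P301L tau, 15 uM unlabeled with 0.24 uM labeled, pH 7 acetate buffer, 6 hr at 37 C with compound. Fibrils quantified by 30 uM ThT fluorescence after 1 hr ambient incubation.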
FBPA coupling cs: coupling enzyme interference in Giardia aldolase counter-screen; 0.67% of 290,000 active; AID 2472; coupling enzyme system counterscreen, AmpLite Red fluorescence; activity change, negative = inhibition, % at 58.2 µM, hits read low; in the data active means activity change below about -30%
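Compounds tested against the coupling enzymes alone at 57.5 uM final; readout was AmpLite Red fluorescence (525/598 nm) after 20 min at RT.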
Tau fluor cs: counter-screen for tau fibril formation inhibitors | tau K18 P301L Alexa594 fluorescence, heparin fibrillization | AID 1463 | 0.93% of 280,000 active | Potency, µM (highest dose often 57.7 µM); further: nearly all actives have a fitted effect of over 55% in size
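Human tau K18 P301L (15 uM unlabeled, 0.24 uM Alexa 594-labeled) in 100 mM sodium acetate pH 7 with 20 uM heparin, 6 hr at 37 C. ThT 30 uM added, 1 hr ambient; Alexa 594 FP and total fluorescence read at 555/632 nm.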
G9a inh: G9a (human) methyltransferase inhibition; G9a H3K9 monomethylation, AlphaScreen, 2 h; Potency, µM (doses to about 102 µM), actives largely listed as inhibitors; 8.8% of 350,000 active; further: nearly all actives have a fitted effect of over 75% in size
Target sequence (Q96KQ7 913-1193 limits assumed): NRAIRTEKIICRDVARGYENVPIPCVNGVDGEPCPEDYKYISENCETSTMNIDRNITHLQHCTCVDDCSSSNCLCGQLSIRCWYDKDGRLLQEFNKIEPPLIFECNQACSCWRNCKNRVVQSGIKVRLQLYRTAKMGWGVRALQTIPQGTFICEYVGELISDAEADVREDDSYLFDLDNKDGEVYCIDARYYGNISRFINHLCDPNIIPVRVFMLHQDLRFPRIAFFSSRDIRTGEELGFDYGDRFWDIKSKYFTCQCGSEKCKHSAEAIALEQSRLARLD
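Chemiluminescent proximity detection of H3K9 monomethylation, read after 10 min bead incubation in the dark. Reaction: 20 nM G9a, 500 nM biotin-H3K9 peptide, 20 uM SAM cofactor, 2 h, room temperature, following 15 min enzyme-compound preincubation.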
Tau FP inhib: blocks human tau fibril formation measured by polarization. P10636. K18 P301L tau heparin fibrillization, Alexa594 FP, 6 h. Potency, µM (series often up to 57.7 µM), hits mostly inhibitors. 0.39% of 280,000 active. AID 1468; further: nearly all actives have a fitted effect of over 55% in size
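Steps: dispense K18 P301L tau (15 uM plus 0.24 uM Alexa 594 tracer, final) in pH 7 sodium acetate; add compound; add heparin (20 uM final); incubate 6 hr, 37 C; add ThT (30 uM final); after 1 hr ambient, read FP.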
Sfp PPTase inh: Sfp phosphopantetheinyl transferase inhibition. Q9F4F7. Biochemical Sfp PPTase activity, qHTS. Potency, µM, usual class: inhibitors. 3.5% of 310,000 active;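 further: the enzyme is Sfp with the accession as filed and its product quenches rhodamine fluorescence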
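Sfp 15 nM + cpd, 15 min RT; start w/ rhodamine-CoA 5 uM, BHQ-2-YbbR 12.5 uM (final); 50 mM Hepes pH 7.6, 10 mM MgCl2, 0.01% NP-40, 0.01% BSA; read 525/598 nm at 0 and 30 min.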
Hits are given with their value; n = inactive; u = inconclusive; x = not tested or not shown; ! = a repeat was not active; [ ] = dose if it differs, or a comment. Shown are actives, neighbours in structure and some others; about 11% of the full set was active somewhere. Unless noted, the call rests on the fitted dose curve; in most records, active means well fitted curve in the direction sought with a large enough effect; inconclusive means small, poorly fitted or top-dose-only effect, or another doubt; inactive means no such curve, though single readings can be large; an effect the other way counts as inactive or inconclusive.

SMILES | Tau fibril ThT | FBPA coupling cs | Tau fluor cs | G9a inh | Tau FP inhib | Sfp PPTase inh
CN1C(=O)C(N=Nc2ccccc2C(=O)O)N(C)C1=S (centres undefined) | 4.5µM | n | n | 1.8µM | n | n
Cc1c(C)n(C)c2ccc(C(=O)NCCc3ccc(Cl)cc3)cc12 | u | x | u | n | n | x
COc1ccc(NC(=O)C2=NN(c3ccccc3)C(=O)CC2)cn1 | x | x | x | n[12.7 µM] | x | x
CCn1cc(Br)c(C(=O)Nc2sc3c(c2C(N)=O)CCCC3)n1 | x | x | x | n | x | n
O=C(CC(c1ccco1)S(=O)(=O)c1ccccc1)c1ccc(F)cc1 (centres undefined) | n | n | n | 3.55µM | n | 7.94µM
O=C(O)CN1C(=O)C2C3CC(C2C1=O)C1C(c2ccc(Cl)cc2)c2sc(=O)[nH]c2SC31 (centres undefined) | n | n | n | 50µM | n | n
N=C1/C(=C\c2ccc(SCc3ccco3)o2)C(=O)N=C2SC=NN12 | 6.3µM | n | n | n | n | 79µM
C=C1CCC2C(CC2(C)C)C(=O)CCC1O (centres undefined) | n | n | n | x | n | n
COCCNC(=S)Nc1ccc([N+](=O)[O-])cc1C | n | n | n | x | n | 56µM
O=C(Cc1ccc(Nc2nc3ccc(Br)cc3[nH]2)cc1)NCCc1cccs1 | u | n | 16µM[quencher] | u | u | u
Nc1ncnc2nc[nH]c12 | n | n | n | n | n | n
CCC(C)N(CCNC(=O)CC1Oc2ccccc2NC1=O)C1CCCCC1 (centres undefined) | n | n | n | 50µM | n | n
O=C(Nc1ccc2c(c1)S(=O)(=O)N=C1CCCCCN12)c1ccccc1Cl | u | n | n | n | n | n
CC(=O)c1ccc(NC(=O)CSc2cn(CC(=O)N(C(C)C)C(C)C)c3ccccc23)cc1 | n | x | n | n | n | x
CN(CC(=O)Nc1ccc(Cl)cc1)C(=O)c1cc(-c2cccs2)nn1-c1ccccc1 | x | x | x | n | x | x
CC(=O)/C(=N\Nc1ccccc1Cl)Sc1nnc(-c2ccccc2)n1-c1ccccc1 | n | n | n | 8.9µM | n | n
Cc1ccc(NC(=O)CSc2n[nH]c(-c3ccco3)n2)cc1 | n | n | n | n | n | n
COc1ccc(-n2nc(C(=O)NCC(=O)NCCN(C)C)c3ccccc3c2=O)cc1 | x | n | x | n | x | n
COc1cc(/C=C2/SC(=Nc3ccc(O)cc3)NC2=O)cc(OC)c1O | u | n | n | n | n | n
O=C(O)COCC(=O)NCc1csc2ccccc12 | n | n | n | 50.1µM | n | n
COc1ccc(CCNC2=C(Cl)C(=O)N(CCc3ccccc3)C2=O)cc1OC | u | n | n | n | n | n
CCCCC(=O)Nc1nnc(SCc2cc(=O)n3cc(C)ccc3n2)s1 | n | x | n | n | n | x
COc1ccc(CN2C(=O)CN=C2Nc2cccc(C)c2C)cc1 | n | n | n | 56µM | n | n
COc1ccc(C2CC(=O)c3c(C)nc(N4CCN(C=O)CC4)nc3C2)c(OC)c1 (centres undefined) | n | x | n | n | n | x
COC(=O)CCC(=O)OC1(C)C(=O)C2=CN(CC3CC3)C(c3ccc(OC)cc3)=CC2=C(Br)C1=O (centres undefined) | 11µM! | -32 | n[11.6 µM] | u | u | n
SMILES | Tau fibril ThT | FBPA coupling cs | Tau fluor cs | G9a inh | Tau FP inhib | Sfp PPTase inh
Cc1nc(C)c(-c2ccc(SCC(=O)Nc3ccccc3)nn2)s1 | x | x | x | 79µM | x | n
Cc1cccc(NC(=S)NN2CCOCC2)c1C | n | n | n | n | n | n
CC1(C)[N+]([O-])=C2C(=[N+]([O-])C1(C)C)c1ccccc1/C2=N\O | n | n | n | 50.1µM | n | n
Cc1ccccc1OCc1nnc(SCc2cc(=O)[nH]c3ccccc23)n1-c1ccccc1 | n | n | n | n | n | 56.2µM
Cc1ccc(NS(=O)(=O)c2ccc3[nH]c4c(c3c2)CCCC4)c(C)c1 | n | x | u | 16µM | n | x
COc1ccc(C(=O)N2CCN(C3CCN(Cc4ccccc4)CC3)CC2)cc1OC | n | n | n | 11µM | n | n
O=C(Nc1ccc(N2CCOCC2)cc1)c1cc(F)c(F)cc1Cl | n | n | n | n | n | n
CCOc1ccc(Br)cc1/C=N/O | n | n | n | n | n | n
COc1ccc2c(c1)Cc1sc(NC(=O)c3cccnc3)nc1-2 | 7.94µM | n | u | 44.7µM | u | n
COc1ccc(OC)c(NC(=O)Cn2ccc3ccccc3c2=O)c1 | n | x | n | n | n | x
S=c1[nH]nc(-c2ccc3ccccc3n2)o1 | n | n | n | 8.9µM | n | n
O=C1CCCN1c1ccc(C(=O)N(Cc2nnc(-c3ccc(Cl)cc3)o2)C2CC2)cc1 | x | x | x | n | x | x
COc1ccc(CNc2nc(NCc3ccc(OC)cc3)n(C(=O)c3ccccc3[N+](=O)[O-])n2)cc1 | u | n | u | 6.3µM | n | n
O=[N+]([O-])c1nn(-c2ccc3c(c2)OCCO3)n(O)c1=NC1CCCCC1 | u | n | n | n | n | n
CC(=O)OCC1(C)CN(c2ccccc2)N(C(=O)c2ccc(C(C)(C)C)cc2)C1=O (centres undefined) | u | n | n | 40µM | u | n
Cc1ccc2c(CN3CCCCC3CCO)cc(=O)oc2c1 (centres undefined) | x | n | x | 25µM | x | n
CC(C)=CCn1cnc2c1C(NOCc1ccccc1)=NCN2 | n | n | n | x | n | n
O=C(/C=C/c1ccc(N2CCCCC2)c([N+](=O)[O-])c1)c1ccc(S(=O)(=O)N2CCCC2)cc1 | 10µM | n | n | 4.47µM | u | n
Cc1ccc([N+](=O)[O-])c(OCCN2CCc3ccccc3C2)c1 | x | n | x | 10µM | x | n
CCOc1ccc(CN2CCNC(=O)C2CC(=O)NCc2cc(C)n(C)n2)cc1 (centres undefined) | x | n | x | 40µM | x | n
Cc1ccc(S(=O)(=O)Nc2cccc(-c3ccc(N4CCC(C)CC4)nn3)c2)s1 | n | x | n | n | n | x
O=S(=O)(c1ccccc1)c1nc(-c2cccs2)oc1SCc1ccccc1F | n | x | u | u | u | x
Cc1ccccn1 | x | x | x | n[12.7 µM] | x | n
COc1ccc(-n2c(-c3ccc(C)cc3)n[nH]c2=S)cc1 | n | n | n | 4µM | n | 89µM
CCn1c(=NC(=O)c2ccc(S(=O)(=O)N3CCCC3)cc2)sc2cc(Br)ccc21 | n | x | n | n | u | x
C/C(=N\Nc1ccc(Cl)c(C(=O)O)c1)c1ccccn1 | n | n | n | x | n | 79µM
CCCCCCc1c(O)c2ccccc2[nH]c1=O | n | n | n | n | n | n
O=C(COC(=O)CCc1nc2ccccc2c(=O)[nH]1)NC(=O)NC1CCCC1 | n | n | n | 10µM | n | n
O=C(O)CCCCCNC(=O)/C=C/c1ccco1 | n | n | n | n | n[2.34 µM] | n
